Compound activity from PubChem.
A selection follows.
aSyn UTR act – Activators working through SNCA 5'UTR binding (MLPCN); activity score, % (tested at 7.5 µM), hits read low; AID 1814; actives 7.1% (n = 300,000); alpha-synuclein 5'UTR reporter, activators screen; in the data active = activity score below about -60%
Starred values were filed as active, the others as inactive.

SMILES	aSyn UTR act
CCCCSc1ncc(C(=O)OCC)c(N)n1	-140*
O=C(O)c1cccc(COc2ccc(CO)cc2Cl)c1	105
CCN(CC)c1ccc(NC(=O)c2cncc(Br)c2)cc1	-279*
COc1cccc(C(=O)O/N=C(\N)c2ccc(C)cc2)c1	-211*
O=C(CSC1=NCCS1)Nc1nc2ccccc2s1	-154*
CCSc1ncc(/C=N/Nc2ccc(Cl)cc2)n1C	-181*
COc1cccc(/C=N/Nc2ccc(C(=O)O)cc2)c1O	113
O=C(COc1ccc(F)cc1Br)N1CCc2ccccc21	-86*
O=C(Nc1cccc(O)c1)c1ccc(C(F)(F)F)cc1	-166*
CCc1ccc(/C=C2\SC(=S)N(CCCC(=O)Nc3ccccn3)C2=O)cc1	73
COC(=O)C1C(=O)c2c([nH]c(C(=O)OC3CCCC3)c2C)CC1C (stereo not drawn)	-131*
COc1cc(/C=N\Nc2nc3ccccc3o2)cc(OC)c1OC	-186*
Cc1cc(C)cc(-c2nc(-c3ccncc3)no2)c1	-149*
c1ccc(COc2ccc(OCCn3cncn3)cc2)cc1	-110*
CSc1ccc(CNC(=O)Cc2ccc(NC(=O)C3=C(C)OCCS3)cc2)cc1	-153*
CC(=O)c1ccc(OCc2ncc(C(F)(F)F)cc2Cl)cc1	-81*
COc1ccccc1Nc1nc(NCCO)nc(N)c1[N+](=O)[O-]	61
Cc1ccc(NC(=O)NCC(c2ccccc2)N(C)C)cc1 (stereo not drawn)	-107*
CC(NC(=O)c1sc2ccccc2c1Cl)C1CCCO1 (stereo not drawn)	-65*
OCC1CCCN(C(=S)Nc2ccc(Nc3ccccc3)cc2)C1 (stereo not drawn)	-130*
O=C(NC(=S)Nc1ccc(CN2CCCCC2)cc1)c1cccc(OCc2ccccc2)c1	-65*
CC(Oc1ccc(Cl)cc1Cl)c1nc(-c2ccccn2)no1 (stereo not drawn)	-129*
Cc1ccc(SCc2nc(-c3ccccn3)no2)cc1	-106*
CN(C)c1ccc(-c2nc3ccccc3n2C)cc1	61
O=C(Nc1ccc(NC(=O)c2ccccc2Cl)nc1)c1ccco1	-102*
SMILES	aSyn UTR act
Cc1cccc2c1cnn2C(=O)Nc1ccccc1Cl	-143*
O=C(CCNC(=O)c1ccccc1Cl)Nc1nc2ccccc2s1	-83*
COc1ccccc1C1CCN(c2ccc([N+](=O)[O-])c(OC)c2)CC1	-75*
COc1cc(CNCc2ccccn2)ccc1OCc1ccc(Cl)c(Cl)c1	-114*
COc1ccc(C(=O)c2oc3ccccc3c2N)cc1	-179*
O=c1c2ccccc2sc2ccc(NCCCN3CCOCC3)cc12	-158*
COc1cc(/C=C/c2ccc3c(Br)cc(Br)c(O)c3n2)ccc1O	65
O=C(NCc1ccco1)c1cc(-c2ccc(Cl)cc2)on1	-130*
CCOC(=O)c1sc(-c2ccc(C)cc2)c(C#N)c1C	-65*
Cc1cc(C)c2c(N)c(C(=O)Nc3ccccc3Cl)sc2n1	-105*
COc1cc2c(cc1NC(=O)c1cccc(F)c1)CCCC2	-76*
Cc1ccc2nc(N3C(=O)C(O)=C(C(=O)c4ccco4)C3c3ccc(C)o3)sc2c1 (stereo not drawn)	-82*
Cc1cc(N2CCOCC2)ccc1/C=C\[N+](=O)[O-]	-101*
Cc1ccc(-c2onc3ccc(C4OCCO4)cc23)cc1	-100*
Cc1cc(N(C)/N=C/c2ccccc2O)nc(-c2ccccc2O)n1	-97*
Cn1cc(/C=N/n2cnc3scc(-c4ccccc4)c3c2=O)c2ccccc21	66
c1ccc(Nc2nc3ccccc3[nH]2)nc1	-169*
CCOc1ccc(N(CC(=O)Nc2cc(C)cc(C)c2)S(C)(=O)=O)cc1	-88*
COCCCNc1oc(-c2ccccc2F)nc1C#N	-84*
Cc1cc(Nc2ccccc2)n2nc(C)c(-c3ccccc3)c2n1	-64*
CC(=O)C1=NOC(CNc2ncc(C(F)(F)F)cc2Cl)C1 (stereo not drawn)	-86*
O=c1cc(-c2ccc(O)cc2)oc2ccccc12	-138*
C(=N\Nc1nc(-c2ccccc2)cs1)/c1cccs1	-233*
Cc1ccc(N=c2sc(C)c(C)n2C)cc1	-178*
CCCCc1ccc(NC(=O)Nc2cnccn2)cc1	-98*
SMILES	aSyn UTR act
CCCC(=O)Nc1nc2ccc(OCC)cc2s1	-105*
CC(=O)c1ccc(NC(=O)c2ccc3nc(C)sc3c2)cc1	-193*
O=c1c(-c2ccccc2)c[nH]n1-c1cccc([N+](=O)[O-])c1	-87*
Cc1cc(C(=O)N(C)C)sc1-c1ccccc1	-132*
CC(C)(C)OC(=O)N/N=C/c1ccc(Br)cc1	-132*
CS(=O)(=O)NCc1ccc(C(=O)NCCOc2ccccc2)cc1	-120*
C/C(=N\N=c1/sc2ccccc2n1C)c1ccc(N2CCOCC2)cc1	-132*
COc1ccc(Nc2ncnc3sccc23)cc1	-98*
COc1ccc(N2C3=[N+](CC2(C)O)c2ccccc2CC3)cc1 (stereo not drawn)	-110*
CCC(=O)NNc1nc2c(C)cc(C)cc2s1	-63*
COC(=O)CNc1c(-c2ccccc2)nc2ccc(Br)cn12	-69*
c1ccc2nc(-c3nc4ccccc4[nH]3)ccc2c1	74
CC(C)CCNc1nc(N)c([N+](=O)[O-])c(NCC2CCCO2)n1 (stereo not drawn)	62
COc1ccc(N2CCCC2)c(NC(=O)c2ccc([N+](=O)[O-])o2)c1	-70*
